About 7,900 targets were measured; listed, in parts, are those with a hit and a random draw of the rest. About 0.6% of all pairs of compound and target were hits. A number with no mark means an inactive call.
Columns and labels:
Experiment in all cases: log2 fold change, soluble protein after heating vs DMSO (PISA); higher = thermal stabilisation; K562 cells, 10 uM, 30 min; active = over 0.2 and 3.5 SD of the protein, either way, in both replicates (recomputed)
[1] = compound: C1COCCN1CCN2C3=CC=CC=C3N=C2NC(=O)C4=CC(=CC=C4)[N+](=O)[O-] [IRAK-1-4 Inhibitor I]
How it was run: (§1)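 K562 cells (2×10^6 cells/mL) were treated with 10 μM compound for 30 min, and aliquots were heated for 3 min over 48°C-58°C. Pooled aliquots were extracted in PBS with 0.5% NP-40 at 4°C, and the supernatant after 21,000xg for 90 min was measured by TMTpro 16plex LC-MS/MS with channel sums equalised. Reported thermal stability, relative to control samples and from duplicates, is a log2 fold change.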

[2] = compound: C=CC(=O)N1CCC[C@@H](n2nc(-c3ccc(Oc4ccccc4)cc3)c3c(N)ncnc32)C1 [ibrutinib]
How it was run: as §1

[3] = compound: CC(=O)c1cnc2ccc(-c3cc(Cl)c(O)c(Cl)c3)nc2c1N[C@H]1CC[C@H](CN(C)C)CC1
How it was run: as §1

[4] = compound: CC(C)(C)Cn1c(N)nc2ccc(-c3[nH]c(C(C)(C)C)nc3-c3ccc(F)cc3)nc21 [ralimetinib]
How it was run: as §1

[5] = compound: CC(C)(O)CC(=O)NCCn1ccc2ncnc(Nc3ccc(Oc4cccc(C(F)(F)F)c4)c(Cl)c3)c21
How it was run: as §1

[6] = compound: CC(C)C1=C2N=C(C=C(N2N=C1)NCC3=CC=CC=C3)NCCCCCCN
How it was run: as §1

[7] = compound: CC(C)C[C@@H](C=O)NC(=O)[C@H](CC(C)C)NC(=O)[C@H](CC(C)C)NC(=O)OCc1ccccc1
How it was run: as §1

[8] = compound: CC(C)N(C[C@H]1O[C@@H](n2cnc3c(N)ncnc32)[C@H](O)[C@@H]1O)[C@H]1C[C@@H](CCc2nc3cc(C(C)(C)C)ccc3[nH]2)C1 [pinometostat]
How it was run: as §1

[9] = compound: CC1=C(C(CC(=O)N1)C2=CC=C(C=C2)C(F)(F)F)C(=O)NC3=C(C=C4C(=C3)C=NN4)F
How it was run: as §1

[10] = compound: CC1=C(C2=C(C=C1)C(=O)C3=CC=CC=C3N2CCCN)C
How it was run: as §1

UniProt Q13123, sequence (Q13123 whole entry, looked up): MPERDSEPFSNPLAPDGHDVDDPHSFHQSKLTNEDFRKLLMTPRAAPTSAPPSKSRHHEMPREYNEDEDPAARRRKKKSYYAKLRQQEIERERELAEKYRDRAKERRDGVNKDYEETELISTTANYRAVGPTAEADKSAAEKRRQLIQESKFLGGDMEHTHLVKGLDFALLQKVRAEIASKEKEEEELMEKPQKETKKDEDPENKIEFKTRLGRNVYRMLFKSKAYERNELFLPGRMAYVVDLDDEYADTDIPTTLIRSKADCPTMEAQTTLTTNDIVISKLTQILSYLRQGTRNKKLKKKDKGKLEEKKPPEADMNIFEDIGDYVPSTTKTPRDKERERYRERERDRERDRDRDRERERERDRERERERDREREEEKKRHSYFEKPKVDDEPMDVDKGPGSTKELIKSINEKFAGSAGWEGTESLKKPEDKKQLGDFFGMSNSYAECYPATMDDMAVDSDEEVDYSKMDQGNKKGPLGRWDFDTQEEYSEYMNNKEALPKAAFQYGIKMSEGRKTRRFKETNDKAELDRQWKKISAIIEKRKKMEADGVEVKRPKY
UniProt Q9H6V9, sequence (Q9H6V9 whole entry, looked up): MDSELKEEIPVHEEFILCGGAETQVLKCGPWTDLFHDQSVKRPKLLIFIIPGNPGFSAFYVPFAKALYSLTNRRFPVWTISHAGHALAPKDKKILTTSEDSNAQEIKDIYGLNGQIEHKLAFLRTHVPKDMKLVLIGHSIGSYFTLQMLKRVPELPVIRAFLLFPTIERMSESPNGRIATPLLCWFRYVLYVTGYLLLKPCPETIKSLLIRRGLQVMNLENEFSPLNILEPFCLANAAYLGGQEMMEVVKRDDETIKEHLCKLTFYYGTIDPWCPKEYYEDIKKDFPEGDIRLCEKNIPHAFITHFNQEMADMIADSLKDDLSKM
UniProt Q96PV6, sequence (Q96PV6 whole entry, looked up): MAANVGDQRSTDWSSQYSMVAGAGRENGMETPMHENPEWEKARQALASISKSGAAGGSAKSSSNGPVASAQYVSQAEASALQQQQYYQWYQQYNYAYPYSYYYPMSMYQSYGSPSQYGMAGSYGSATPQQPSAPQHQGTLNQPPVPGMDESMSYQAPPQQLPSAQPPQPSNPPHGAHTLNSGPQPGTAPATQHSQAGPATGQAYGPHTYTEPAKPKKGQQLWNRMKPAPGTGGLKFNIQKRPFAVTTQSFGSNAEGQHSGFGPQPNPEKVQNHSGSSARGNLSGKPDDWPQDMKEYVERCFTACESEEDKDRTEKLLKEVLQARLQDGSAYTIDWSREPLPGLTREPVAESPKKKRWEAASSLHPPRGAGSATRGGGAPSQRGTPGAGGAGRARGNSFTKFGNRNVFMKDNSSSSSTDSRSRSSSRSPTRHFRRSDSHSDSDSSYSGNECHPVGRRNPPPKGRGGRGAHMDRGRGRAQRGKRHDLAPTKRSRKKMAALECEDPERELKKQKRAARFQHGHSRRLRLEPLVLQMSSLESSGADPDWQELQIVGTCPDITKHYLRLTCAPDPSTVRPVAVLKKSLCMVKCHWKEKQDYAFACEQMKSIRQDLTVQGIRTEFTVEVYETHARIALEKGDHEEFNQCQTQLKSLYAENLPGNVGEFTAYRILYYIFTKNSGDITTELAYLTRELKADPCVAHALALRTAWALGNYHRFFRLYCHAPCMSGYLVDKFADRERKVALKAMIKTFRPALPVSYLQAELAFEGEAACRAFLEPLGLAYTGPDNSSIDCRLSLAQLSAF
UniProt Q9H0B6, sequence (Q9H0B6 whole entry, looked up): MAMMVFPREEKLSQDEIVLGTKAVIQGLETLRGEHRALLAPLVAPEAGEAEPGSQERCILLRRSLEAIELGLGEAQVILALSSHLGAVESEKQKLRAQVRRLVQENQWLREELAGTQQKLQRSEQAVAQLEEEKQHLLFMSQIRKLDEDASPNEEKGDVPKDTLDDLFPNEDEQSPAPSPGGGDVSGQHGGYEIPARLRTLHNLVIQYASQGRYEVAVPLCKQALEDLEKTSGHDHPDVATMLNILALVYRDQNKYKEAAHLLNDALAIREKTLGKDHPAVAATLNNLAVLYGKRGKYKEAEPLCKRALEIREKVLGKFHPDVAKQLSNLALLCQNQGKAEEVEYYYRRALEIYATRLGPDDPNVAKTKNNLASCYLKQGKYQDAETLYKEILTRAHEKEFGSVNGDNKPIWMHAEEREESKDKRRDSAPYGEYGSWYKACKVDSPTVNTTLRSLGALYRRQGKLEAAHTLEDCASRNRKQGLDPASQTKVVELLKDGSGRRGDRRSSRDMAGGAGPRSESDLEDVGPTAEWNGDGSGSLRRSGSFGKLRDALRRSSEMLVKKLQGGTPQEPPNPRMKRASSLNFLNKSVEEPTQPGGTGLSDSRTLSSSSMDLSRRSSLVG
UniProt P45984, sequence (P45984 whole entry, looked up): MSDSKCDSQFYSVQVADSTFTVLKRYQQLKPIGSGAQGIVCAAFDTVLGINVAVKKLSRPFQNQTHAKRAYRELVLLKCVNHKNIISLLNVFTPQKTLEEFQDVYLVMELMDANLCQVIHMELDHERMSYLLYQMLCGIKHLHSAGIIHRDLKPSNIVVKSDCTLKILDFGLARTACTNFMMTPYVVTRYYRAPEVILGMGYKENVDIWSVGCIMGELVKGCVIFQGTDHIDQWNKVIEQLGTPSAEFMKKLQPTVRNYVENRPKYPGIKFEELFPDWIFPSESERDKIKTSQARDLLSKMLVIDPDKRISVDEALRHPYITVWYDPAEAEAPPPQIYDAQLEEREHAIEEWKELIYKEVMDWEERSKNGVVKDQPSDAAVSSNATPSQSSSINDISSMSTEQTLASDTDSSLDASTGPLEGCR
UniProt Q8IVT5, sequence (Q8IVT5 whole entry, looked up): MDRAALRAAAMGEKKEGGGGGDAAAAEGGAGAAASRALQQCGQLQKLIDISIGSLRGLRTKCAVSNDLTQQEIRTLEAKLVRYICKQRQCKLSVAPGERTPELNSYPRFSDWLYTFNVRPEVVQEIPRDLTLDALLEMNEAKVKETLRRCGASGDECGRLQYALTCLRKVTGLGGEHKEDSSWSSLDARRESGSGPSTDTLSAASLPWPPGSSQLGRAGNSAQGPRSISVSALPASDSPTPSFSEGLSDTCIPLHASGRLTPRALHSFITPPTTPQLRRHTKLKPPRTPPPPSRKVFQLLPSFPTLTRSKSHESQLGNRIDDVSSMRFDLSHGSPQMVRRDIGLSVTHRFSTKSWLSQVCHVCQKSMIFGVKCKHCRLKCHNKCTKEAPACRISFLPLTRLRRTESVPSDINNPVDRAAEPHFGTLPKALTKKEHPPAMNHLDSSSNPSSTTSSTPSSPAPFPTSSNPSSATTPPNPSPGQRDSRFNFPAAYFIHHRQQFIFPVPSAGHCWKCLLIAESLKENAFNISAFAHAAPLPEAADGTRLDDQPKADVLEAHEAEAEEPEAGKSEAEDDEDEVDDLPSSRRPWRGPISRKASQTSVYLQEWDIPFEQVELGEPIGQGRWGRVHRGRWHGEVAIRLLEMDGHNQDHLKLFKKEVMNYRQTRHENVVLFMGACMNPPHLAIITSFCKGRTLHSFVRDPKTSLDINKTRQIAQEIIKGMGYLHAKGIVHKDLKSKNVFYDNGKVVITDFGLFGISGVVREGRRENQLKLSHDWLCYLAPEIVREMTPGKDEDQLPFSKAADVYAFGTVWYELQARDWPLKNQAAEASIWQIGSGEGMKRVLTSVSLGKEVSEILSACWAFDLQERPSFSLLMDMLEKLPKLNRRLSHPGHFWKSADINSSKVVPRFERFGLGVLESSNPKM
UniProt Q6P9B9, sequence (Q6P9B9 whole entry, looked up): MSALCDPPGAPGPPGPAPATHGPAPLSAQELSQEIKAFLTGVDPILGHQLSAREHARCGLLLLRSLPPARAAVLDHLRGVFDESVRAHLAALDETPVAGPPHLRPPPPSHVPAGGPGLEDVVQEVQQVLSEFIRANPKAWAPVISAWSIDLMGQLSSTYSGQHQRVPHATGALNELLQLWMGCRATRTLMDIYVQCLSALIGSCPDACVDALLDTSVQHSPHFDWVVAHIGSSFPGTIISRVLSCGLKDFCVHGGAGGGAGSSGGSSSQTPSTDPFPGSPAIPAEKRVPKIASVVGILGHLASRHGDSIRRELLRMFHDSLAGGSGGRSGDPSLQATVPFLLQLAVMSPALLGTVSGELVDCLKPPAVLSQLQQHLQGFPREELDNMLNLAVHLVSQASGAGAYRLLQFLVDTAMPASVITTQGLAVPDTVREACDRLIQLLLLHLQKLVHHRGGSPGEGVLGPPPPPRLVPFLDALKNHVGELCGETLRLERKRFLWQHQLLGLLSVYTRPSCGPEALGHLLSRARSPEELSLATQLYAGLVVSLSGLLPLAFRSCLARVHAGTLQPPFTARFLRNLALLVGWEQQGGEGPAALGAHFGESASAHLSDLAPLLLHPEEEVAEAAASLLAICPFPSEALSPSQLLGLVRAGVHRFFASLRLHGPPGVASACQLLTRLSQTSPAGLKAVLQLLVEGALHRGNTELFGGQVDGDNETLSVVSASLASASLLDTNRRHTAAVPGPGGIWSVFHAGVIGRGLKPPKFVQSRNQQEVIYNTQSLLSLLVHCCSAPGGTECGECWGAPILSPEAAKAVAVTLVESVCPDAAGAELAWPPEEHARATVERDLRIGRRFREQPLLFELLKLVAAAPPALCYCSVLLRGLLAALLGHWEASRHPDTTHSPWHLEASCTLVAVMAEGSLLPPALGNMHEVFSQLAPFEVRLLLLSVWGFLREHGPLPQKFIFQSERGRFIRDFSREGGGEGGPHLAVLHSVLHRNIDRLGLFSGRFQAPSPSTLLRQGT
UniProt Q9UBF1, sequence (Q9UBF1 whole entry, looked up): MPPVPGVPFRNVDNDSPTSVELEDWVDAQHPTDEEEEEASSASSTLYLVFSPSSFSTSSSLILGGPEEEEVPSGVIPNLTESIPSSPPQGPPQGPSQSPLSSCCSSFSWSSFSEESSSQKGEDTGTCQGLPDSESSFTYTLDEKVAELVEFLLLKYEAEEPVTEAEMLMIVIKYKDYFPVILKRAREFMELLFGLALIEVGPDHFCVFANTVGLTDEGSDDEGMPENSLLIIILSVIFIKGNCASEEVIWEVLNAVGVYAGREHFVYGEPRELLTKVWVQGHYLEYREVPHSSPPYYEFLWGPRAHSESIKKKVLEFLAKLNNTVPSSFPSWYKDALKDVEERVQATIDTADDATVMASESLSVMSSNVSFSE

Target	log2 fold change [1]	log2 fold change [2]	log2 fold change [3]	log2 fold change [4]	log2 fold change [5]	log2 fold change [6]	log2 fold change [7]	log2 fold change [8]	log2 fold change [9]	log2 fold change [10]
KPNA4 (UniProt O00629)	0.008	-0.016	-0.057	-0.048	0.028	-0.063	-0.02	-0.001	0.041	-0.347 (active)
KTN1 (UniProt Q86UP2)	-0.066	-0.029	0.065	0.098	0	-0.343 (active)	0.072	0.102	-0.019	0.071
LUC7L (UniProt Q9NQ29)	-0.098	0.027	-0.137	0.009	0.08	-0.007	0.021	0.101	0.083	-0.056
L2HGDH (UniProt Q9H9P8)	0.095	0.028	-0.065	0.003	-0.092	-0.069	-0.026	0	-0.018	0.029
LMNB1 (UniProt P20700)	-0.004	-0.03	-0.22	0.015	0.091	-0.048	0.031	0.011	0.01	-0.082
IK (UniProt Q13123)	-0.139	-0.067	-0.06	-0.007	0.054	0.031	0.239	0.038	0.022	0.148
LENG8 (UniProt Q96PV6)	-0.122	0	-0.173	-0.13	-0.389	-0.646 (active)	0.107	-0.071	0.031	0.15
KHDRBS1 (UniProt Q07666)	-0.069	0.038	-0.002	0.016	0.073	-0.039	0.017	-0.052	-0.012	0.621 (active)
LARP4B (UniProt Q92615)	-0.122	0.007	-0.048	0.135	0.018	-0.213	0.002	0.143	0	0.034
MCUR1 (UniProt Q96AQ8)	0.011	0.041	-0.077	0.118	-0.018	0.065	-0.242 (active)	-0.059	0.015	-0.002
INPP1 (UniProt P49441)	-0.001	0.023	-0.003	-0.108	-0.039	0.016	-0.007	-0.054	-0.072	-0.03
LEMD3 (UniProt Q9Y2U8)	0.04	0.03	-0.173	-0.082	-0.09	-0.056	0.039	-0.026	0.068	0.101
MFF (UniProt Q9GZY8)	0.038	0.025	-0.228	0.018	0.002	-0.074	0.048	-0.012	0.124	-0.042
LDAH isoform 2 (UniProt Q9H6V9)	0.039	0.066	-0.039	0.077	0.464 (active)	-0.286 (active)	0.019	0	-0.053	0.073
KDELR2 (UniProt P33947)	-0.007	0.03	-0.14	0.127	-0.035	-0.047	-0.568 (active)	-0.008	0.024	0.103
LIMA1 isoform 4 (UniProt Q9UHB6)	-0.031	0.033	-0.267 (active)	0.011	0.114	0.206	-0.03	0.006	0.079	0.049
MAPKAPK5 (UniProt Q8IW41)	0.029	-0.003	0.052	0.029	-0.139	0.218	0.055	-0.042	-0.161	0.002
ILF2 (UniProt Q12905)	-0.095	0.027	0.155	0.131	0.082	0.318	-0.024	0.064	-0.014	0.204
MARK2 (UniProt E9PC69)	-0.156	-0.047	-2.09 (active)	0.031	-0.047	-0.581	0.049	0.078	0.077	0.034
KSR1 (UniProt Q8IVT5)	-0.07	-0.084	-0.807 (active)	0.065	-0.231	-0.085	0.085	0.035	0.011	0.044
KCTD2 (UniProt Q14681)	-0.03	0.058	-0.054	0	-0.015	0.016	0.171	0.052	-0.049	-0.028
MARCKS (UniProt P29966)	-0.077	0.071	0.014	0.025	-0.099	0.039	0.134	-0.109	0.031	0.002
INTS5 (UniProt Q6P9B9)	0.076	-0.039	0.529	0.019	-0.232	0.052	-0.064	0.033	-0.102	0.073
IPO9 (UniProt Q96P70)	0.024	-0.082	0.113	0.01	-0.079	-0.039	-0.068	0.012	-0.025	0.447 (active)
MED7 (UniProt O43513)	0.042	0.042	0.001	0.113	0.022	-0.078	-0.068	0.113	0.403 (active)	0.119
MIA2 (UniProt Q96PC5)	-0.036	0.008	-0.059	-0.003	0.03	-0.155	0.035	0.043	0.077	0.032
MAGEC2 (UniProt Q9UBF1)	-0.003	-0.02	0.108	0.093	0.058	-0.059	0.05	-0.003	-0.035	-0.318 (active)
KLC2 (UniProt Q9H0B6)	-0.035	-0.024	-0.309 (active)	0.041	-0.02	-0.107	0.083	0.023	-0.03	0.133
MAPK9 (UniProt P45984)	-0.002	-0.016	0.278 (active)	0.208	0.005	-0.037	-0.032	-0.032	-0.022	0
MARCKSL1 (UniProt P49006)	0.041	0	-0.039	-0.069	0.106	0.006	-0.034	-0.017	-0.031	0.028
